Assay results as given in ChEMBL document CHEMBL1961873, “Compounds: GSK PKIS; Assays: Nanosyn kinase panel” (2012).

Each molecule was assayed against T1, Ephrin type-A receptor 3 (Homo sapiens) (UniProt P29320). Details: at 1 µM.
T1 sequence (whole entry): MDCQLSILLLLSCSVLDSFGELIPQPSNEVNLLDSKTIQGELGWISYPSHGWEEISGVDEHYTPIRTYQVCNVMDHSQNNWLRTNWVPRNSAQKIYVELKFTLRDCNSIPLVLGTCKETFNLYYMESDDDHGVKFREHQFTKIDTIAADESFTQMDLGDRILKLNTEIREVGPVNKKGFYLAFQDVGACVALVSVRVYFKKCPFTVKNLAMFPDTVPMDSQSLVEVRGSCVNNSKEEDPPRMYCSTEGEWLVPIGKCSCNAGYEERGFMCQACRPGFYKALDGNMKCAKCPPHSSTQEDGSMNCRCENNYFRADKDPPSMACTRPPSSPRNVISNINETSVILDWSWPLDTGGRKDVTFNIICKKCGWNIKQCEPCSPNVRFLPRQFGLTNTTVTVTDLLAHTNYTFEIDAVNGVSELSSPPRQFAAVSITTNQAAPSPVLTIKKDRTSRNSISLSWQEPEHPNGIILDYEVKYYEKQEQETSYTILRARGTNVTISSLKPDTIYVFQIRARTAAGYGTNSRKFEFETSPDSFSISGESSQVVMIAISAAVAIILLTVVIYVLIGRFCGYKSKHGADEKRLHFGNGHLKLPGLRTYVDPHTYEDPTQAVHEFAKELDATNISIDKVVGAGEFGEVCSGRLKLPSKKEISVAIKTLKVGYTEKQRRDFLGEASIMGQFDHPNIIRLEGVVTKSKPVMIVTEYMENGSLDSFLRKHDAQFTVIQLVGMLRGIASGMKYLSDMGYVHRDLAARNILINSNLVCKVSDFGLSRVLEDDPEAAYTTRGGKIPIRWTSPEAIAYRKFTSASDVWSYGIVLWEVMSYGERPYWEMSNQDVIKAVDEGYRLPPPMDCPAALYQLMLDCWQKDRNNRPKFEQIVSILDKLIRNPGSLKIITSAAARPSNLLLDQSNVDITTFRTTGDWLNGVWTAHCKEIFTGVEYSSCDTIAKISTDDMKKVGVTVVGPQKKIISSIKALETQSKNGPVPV

| SMILES | inhibition |
| --- | --- |
| Fc1ccc(-c2cc(-c3c[nH]nc3-c3ccccn3)ccn2)cc1 | 4.31% |
| Clc1ccc(-c2nn3ncccc3c2-c2ccnc(Nc3ccccc3)n2)cc1 | 7.97% |
| CC1=C(C(=O)Nc2cc(Cl)c3[nH]ncc3c2)C(c2ccc(C(F)(F)F)cc2)CC(=O)N1 (stereo unspecified) | 2.48% |
| CC(C)(CO)CNC(=O)c1ccc2c(c1)/C(=N/Nc1ccc(S(N)(=O)=O)cc1)C(=O)N2 | 1.81% |
| COc1cccc(-c2c[nH]c3c(N/N=C/c4ccncc4)ncnc23)c1 | 6.01% |
| Cc1ccc(O)cc1Nc1ccnc2cc(-c3ccccn3)ccc12 | 87.5% |
| Cc1cccc2c1NC(=O)/C2=N\Nc1ccc(S(N)(=O)=O)cc1 | 3.43% |
| CN1CCC(n2cnc(-c3ccc(F)cc3)c2-c2ccnc(Nc3ccccc3)n2)CC1 | 4.18% |
| COc1ccc2[nH]c3c4[nH]c5ccc(OC)cc5c4c4c(c3c2c1)C(=O)NC4=O | 6.32% |
| CNC(=O)c1cncc(/C=C/c2ccccc2Cl)c1 | 1.99% |
| COC(=O)Nc1nc2ccc(Oc3ccc(NC(=O)Nc4cccc(Cl)c4)cc3)cc2[nH]1 | 8.5% |
| COc1ccc(-c2cc(-c3c[nH]nc3-c3ccccn3)ccn2)cc1 | 7.51% |
| CCn1c(-c2nonc2N)nc2ccccc21 | 3.08% |
| COc1ccc(CNC(=O)c2ccc(-c3cc(-c4nnc(C)o4)ccc3C)cc2)cc1 | 4.21% |
| Fc1cccc(COc2ccc(Nc3ncnc4sc(-c5ccco5)cc34)cc2Cl)c1 | 4.97% |
| CCn1c(-c2nonc2N)nc2c(C#CC(C)(C)O)ncc(OC3CCNCC3)c21 | 3.69% |
| CNC(=O)c1cc(-c2ccc(F)cc2)cc(-c2ccc(S(=O)(=O)N3CCCC3)cc2)c1N | 2.23% |

| SMILES | inhibition |
| --- | --- |
| COc1cc(N2CCN(C(C)C)CC2)ccc1Nc1nc(Nc2ccc(F)cc2C(N)=O)c2cc[nH]c2n1 | 1.28% |
| CCn1c(-c2nonc2N)nc2cnc(Oc3cccc(NC(=O)c4ccc(N(C)C)cc4)c3)cc21 | 4.01% |
| COc1ccc2c(-c3ccnc(Nc4cccc(OC(F)(F)F)c4)n3)cnn2n1 | 7.93% |
| NS(=O)(=O)c1ccc(N/N=C2\C(=O)Nc3ccc4ncccc4c32)cc1 | 12.4% |
| O=C(Nc1n[nH]c2cc(-c3ccc(F)cc3)ccc12)C1CC1 | 4.36% |
| c1cc(-c2cnn3nc(N4CCOCC4)ccc23)nc(NC2CC2)n1 | 5.8% |
| CCc1nn2ncccc2c1-c1ccnc(NC2CC2)n1 | 3.87% |
| CN1CCC(n2cnc(-c3ccc(F)cc3)c2-c2ccnc(N)n2)CC1 | 2.95% |
| COc1ccc(-c2cc3c(N)ncnc3o2)cc1 | -2.59% |
| COc1ccc(-c2oc3ncnc(N)c3c2-c2ccc(NC(=O)Nc3cc(C(F)(F)F)ccc3F)cc2)cc1 | 87.1% |
| COc1cc(Nc2nccc(Nc3ccc4c(C)n[nH]c4c3)n2)cc(OC)c1OC | 15.3% |
| COC(=O)c1sc(-n2cnc3cc(OC)c(OC)cc32)cc1OCc1ccccc1C(F)(F)F | 3.54% |
| N#Cc1c(NC(=O)c2ccc(F)cc2)sc2c1CCCC2 | 2.8% |
| NS(=O)(=O)c1ccc(Nc2ncc(-c3ccccc3)o2)cc1 | 4.57% |
| CCn1cc(-c2ccnc3[nH]ccc23)c(-c2cccc(NC(=O)Nc3ccc(OCc4ccccc4)cc3)c2)n1 | 1.02% |
| c1ccc(-c2nc3n(c2-c2ccc4c(c2)OCO4)CCC3)nc1 | 1.96% |

Each molecule was assayed against Ephrin type-A receptor 4 (Homo sapiens) (UniProt P54764). Details: at 0.1 µM.
Ephrin type-A receptor 4 (Homo sapiens), sequence (P54764 whole entry): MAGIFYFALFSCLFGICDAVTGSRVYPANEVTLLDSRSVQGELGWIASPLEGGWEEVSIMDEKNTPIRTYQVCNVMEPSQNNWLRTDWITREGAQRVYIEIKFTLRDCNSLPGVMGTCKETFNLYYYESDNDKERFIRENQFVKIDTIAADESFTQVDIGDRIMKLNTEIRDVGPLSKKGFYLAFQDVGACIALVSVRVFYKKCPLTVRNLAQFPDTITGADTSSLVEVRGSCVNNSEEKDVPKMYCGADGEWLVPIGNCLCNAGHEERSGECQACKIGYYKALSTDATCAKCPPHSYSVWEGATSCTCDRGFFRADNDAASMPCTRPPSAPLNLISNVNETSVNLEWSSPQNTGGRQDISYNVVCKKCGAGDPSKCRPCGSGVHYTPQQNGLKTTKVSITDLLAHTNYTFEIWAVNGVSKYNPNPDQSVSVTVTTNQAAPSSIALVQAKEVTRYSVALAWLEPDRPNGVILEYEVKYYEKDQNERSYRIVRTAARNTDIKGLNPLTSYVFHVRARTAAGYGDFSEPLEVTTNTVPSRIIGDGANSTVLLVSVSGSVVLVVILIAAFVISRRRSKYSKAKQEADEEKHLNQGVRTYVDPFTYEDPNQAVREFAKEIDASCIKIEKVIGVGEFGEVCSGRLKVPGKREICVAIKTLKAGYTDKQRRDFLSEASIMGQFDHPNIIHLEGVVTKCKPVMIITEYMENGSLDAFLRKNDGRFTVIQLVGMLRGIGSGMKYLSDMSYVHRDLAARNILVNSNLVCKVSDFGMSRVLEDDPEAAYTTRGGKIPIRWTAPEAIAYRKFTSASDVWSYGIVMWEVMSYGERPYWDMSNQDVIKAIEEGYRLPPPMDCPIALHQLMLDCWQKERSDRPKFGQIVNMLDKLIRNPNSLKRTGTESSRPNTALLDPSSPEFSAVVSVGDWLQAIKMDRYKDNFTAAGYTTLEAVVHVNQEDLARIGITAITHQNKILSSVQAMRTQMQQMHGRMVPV

| SMILES | inhibition |
| --- | --- |
| Fc1ccc(-c2cc(-c3c[nH]nc3-c3ccccn3)ccn2)cc1 | 11.9% |
| Clc1ccc(-c2nn3ncccc3c2-c2ccnc(Nc3ccccc3)n2)cc1 | 3.45% |
| CC1=C(C(=O)Nc2cc(Cl)c3[nH]ncc3c2)C(c2ccc(C(F)(F)F)cc2)CC(=O)N1 (stereo unspecified) | 8.02% |
| CC(C)(CO)CNC(=O)c1ccc2c(c1)/C(=N/Nc1ccc(S(N)(=O)=O)cc1)C(=O)N2 | -0.06% |
| COc1cccc(-c2c[nH]c3c(N/N=C/c4ccncc4)ncnc23)c1 | 8.17% |
| Cc1ccc(O)cc1Nc1ccnc2cc(-c3ccccn3)ccc12 | 91.2% |
| Cc1cccc2c1NC(=O)/C2=N\Nc1ccc(S(N)(=O)=O)cc1 | 6.06% |
| CN1CCC(n2cnc(-c3ccc(F)cc3)c2-c2ccnc(Nc3ccccc3)n2)CC1 | 7.5% |
| COc1ccc2[nH]c3c4[nH]c5ccc(OC)cc5c4c4c(c3c2c1)C(=O)NC4=O | 10.1% |
| CNC(=O)c1cncc(/C=C/c2ccccc2Cl)c1 | 3.99% |
| COC(=O)Nc1nc2ccc(Oc3ccc(NC(=O)Nc4cccc(Cl)c4)cc3)cc2[nH]1 | 22.3% |
| COc1ccc(-c2cc(-c3c[nH]nc3-c3ccccn3)ccn2)cc1 | 8.66% |
| CCn1c(-c2nonc2N)nc2ccccc21 | 7.78% |
| COc1ccc(CNC(=O)c2ccc(-c3cc(-c4nnc(C)o4)ccc3C)cc2)cc1 | 5.67% |
| Fc1cccc(COc2ccc(Nc3ncnc4sc(-c5ccco5)cc34)cc2Cl)c1 | 7.43% |
| CCn1c(-c2nonc2N)nc2c(C#CC(C)(C)O)ncc(OC3CCNCC3)c21 | 4.06% |
| CNC(=O)c1cc(-c2ccc(F)cc2)cc(-c2ccc(S(=O)(=O)N3CCCC3)cc2)c1N | 5.15% |

| SMILES | inhibition |
| --- | --- |
| COc1cc(N2CCN(C(C)C)CC2)ccc1Nc1nc(Nc2ccc(F)cc2C(N)=O)c2cc[nH]c2n1 | 4.96% |
| CCn1c(-c2nonc2N)nc2cnc(Oc3cccc(NC(=O)c4ccc(N(C)C)cc4)c3)cc21 | 4.68% |
| COc1ccc2c(-c3ccnc(Nc4cccc(OC(F)(F)F)c4)n3)cnn2n1 | 11.3% |
| NS(=O)(=O)c1ccc(N/N=C2\C(=O)Nc3ccc4ncccc4c32)cc1 | 8.83% |
| O=C(Nc1n[nH]c2cc(-c3ccc(F)cc3)ccc12)C1CC1 | 7.63% |
| c1cc(-c2cnn3nc(N4CCOCC4)ccc23)nc(NC2CC2)n1 | 10.2% |
| CCc1nn2ncccc2c1-c1ccnc(NC2CC2)n1 | 4.8% |
| CN1CCC(n2cnc(-c3ccc(F)cc3)c2-c2ccnc(N)n2)CC1 | 5.99% |
| COc1ccc(-c2cc3c(N)ncnc3o2)cc1 | -2.85% |
| COc1ccc(-c2oc3ncnc(N)c3c2-c2ccc(NC(=O)Nc3cc(C(F)(F)F)ccc3F)cc2)cc1 | 87.3% |
| COc1cc(Nc2nccc(Nc3ccc4c(C)n[nH]c4c3)n2)cc(OC)c1OC | 41.4% |
| COC(=O)c1sc(-n2cnc3cc(OC)c(OC)cc32)cc1OCc1ccccc1C(F)(F)F | 9.09% |
| N#Cc1c(NC(=O)c2ccc(F)cc2)sc2c1CCCC2 | 4.24% |
| NS(=O)(=O)c1ccc(Nc2ncc(-c3ccccc3)o2)cc1 | 7.23% |
| CCn1cc(-c2ccnc3[nH]ccc23)c(-c2cccc(NC(=O)Nc3ccc(OCc4ccccc4)cc3)c2)n1 | 0.23% |
| c1ccc(-c2nc3n(c2-c2ccc4c(c2)OCO4)CCC3)nc1 | 4.05% |
